Tests used:
[1] = target: T1, 3-phosphoinositide-dependent protein kinase 1 (Homo sapiens) (UniProt O15530); conditions: at 0.1 µM;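 note: values are mean inhibition of PDK1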
T1 sequence (whole entry): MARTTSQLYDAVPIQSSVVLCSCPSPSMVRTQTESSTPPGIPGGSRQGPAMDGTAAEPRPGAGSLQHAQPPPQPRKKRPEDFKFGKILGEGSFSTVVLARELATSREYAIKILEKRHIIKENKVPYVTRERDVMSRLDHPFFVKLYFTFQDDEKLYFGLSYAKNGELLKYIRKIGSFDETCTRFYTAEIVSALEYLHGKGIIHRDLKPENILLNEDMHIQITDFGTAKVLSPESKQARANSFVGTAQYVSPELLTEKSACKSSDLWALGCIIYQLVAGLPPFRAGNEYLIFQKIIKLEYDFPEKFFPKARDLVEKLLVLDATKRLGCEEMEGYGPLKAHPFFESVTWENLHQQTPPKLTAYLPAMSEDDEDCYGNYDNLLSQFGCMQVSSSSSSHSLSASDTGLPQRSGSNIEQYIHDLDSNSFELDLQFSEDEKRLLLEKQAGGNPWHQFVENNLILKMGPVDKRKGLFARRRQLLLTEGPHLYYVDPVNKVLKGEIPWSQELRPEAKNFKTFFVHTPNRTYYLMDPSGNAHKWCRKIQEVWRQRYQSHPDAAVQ

[2] = target: cAMP-dependent protein kinase catalytic subunit alpha (Homo sapiens) (UniProt P17612); conditions: at 0.1 µM
[3] = target: cAMP-dependent protein kinase catalytic subunit alpha (Homo sapiens) (UniProt P17612); conditions: at 1 µM
[4] = target: Protein kinase C alpha type (Homo sapiens) (UniProt P17252); conditions: at 0.1 µM
[5] = target: Protein kinase C alpha type (Homo sapiens) (UniProt P17252); conditions: at 1 µM
[6] = target: Protein kinase C beta type (Homo sapiens) (UniProt P05771); conditions: at 0.1 µM
Sequence of Protein kinase C beta type (Homo sapiens) (P05771 2-671 limits assumed): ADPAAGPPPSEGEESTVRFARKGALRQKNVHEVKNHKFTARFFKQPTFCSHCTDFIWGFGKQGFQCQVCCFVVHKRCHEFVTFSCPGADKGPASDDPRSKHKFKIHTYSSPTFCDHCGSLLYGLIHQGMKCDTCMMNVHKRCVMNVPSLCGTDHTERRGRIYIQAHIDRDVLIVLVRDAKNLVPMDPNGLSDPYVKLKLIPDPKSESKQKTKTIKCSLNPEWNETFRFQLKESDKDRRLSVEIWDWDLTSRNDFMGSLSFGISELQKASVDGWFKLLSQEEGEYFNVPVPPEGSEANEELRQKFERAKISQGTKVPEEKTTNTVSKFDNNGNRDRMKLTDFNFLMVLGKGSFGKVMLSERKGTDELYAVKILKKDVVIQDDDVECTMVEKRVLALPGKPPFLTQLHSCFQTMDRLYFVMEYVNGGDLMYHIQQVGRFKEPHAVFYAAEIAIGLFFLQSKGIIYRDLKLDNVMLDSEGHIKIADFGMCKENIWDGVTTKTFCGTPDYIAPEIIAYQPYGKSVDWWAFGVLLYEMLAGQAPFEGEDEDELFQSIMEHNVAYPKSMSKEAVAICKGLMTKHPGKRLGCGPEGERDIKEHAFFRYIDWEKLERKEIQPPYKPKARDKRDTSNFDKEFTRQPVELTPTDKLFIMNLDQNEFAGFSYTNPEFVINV

[7] = target: Protein kinase C beta type (Homo sapiens) (UniProt P05771); conditions: at 1 µM
[8] = target: Protein kinase C eta type (Homo sapiens) (UniProt P24723); conditions: at 0.1 µM
Sequence of Protein kinase C eta type (Homo sapiens) (P24723 whole entry): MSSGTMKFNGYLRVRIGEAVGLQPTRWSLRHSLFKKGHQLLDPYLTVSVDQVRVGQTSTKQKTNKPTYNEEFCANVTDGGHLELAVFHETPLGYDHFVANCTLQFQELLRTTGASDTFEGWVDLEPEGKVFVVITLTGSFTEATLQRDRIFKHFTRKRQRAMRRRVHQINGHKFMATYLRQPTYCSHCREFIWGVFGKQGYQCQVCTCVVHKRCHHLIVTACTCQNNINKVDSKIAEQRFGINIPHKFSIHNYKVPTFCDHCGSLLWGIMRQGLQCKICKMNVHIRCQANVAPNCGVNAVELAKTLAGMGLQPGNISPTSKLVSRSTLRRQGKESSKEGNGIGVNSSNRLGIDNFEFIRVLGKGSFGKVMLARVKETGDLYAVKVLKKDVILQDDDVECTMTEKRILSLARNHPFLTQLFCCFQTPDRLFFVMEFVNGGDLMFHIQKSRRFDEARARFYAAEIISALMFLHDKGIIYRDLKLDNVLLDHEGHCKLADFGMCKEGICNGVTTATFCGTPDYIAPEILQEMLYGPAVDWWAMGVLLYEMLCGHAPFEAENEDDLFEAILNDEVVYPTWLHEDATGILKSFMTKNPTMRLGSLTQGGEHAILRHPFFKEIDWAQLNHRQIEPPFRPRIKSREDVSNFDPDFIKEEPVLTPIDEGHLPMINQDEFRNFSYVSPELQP

[9] = target: Protein kinase C eta type (Homo sapiens) (UniProt P24723); conditions: at 1 µM
[10] = target: Protein kinase C gamma type (Homo sapiens) (UniProt P05129); conditions: at 0.1 µM
[11] = target: Protein kinase C gamma type (Homo sapiens) (UniProt P05129); conditions: at 1 µM
[12] = target: T2, Protein kinase C iota type (Homo sapiens) (UniProt P41743); conditions: at 0.1 µM
T2 sequence (whole entry): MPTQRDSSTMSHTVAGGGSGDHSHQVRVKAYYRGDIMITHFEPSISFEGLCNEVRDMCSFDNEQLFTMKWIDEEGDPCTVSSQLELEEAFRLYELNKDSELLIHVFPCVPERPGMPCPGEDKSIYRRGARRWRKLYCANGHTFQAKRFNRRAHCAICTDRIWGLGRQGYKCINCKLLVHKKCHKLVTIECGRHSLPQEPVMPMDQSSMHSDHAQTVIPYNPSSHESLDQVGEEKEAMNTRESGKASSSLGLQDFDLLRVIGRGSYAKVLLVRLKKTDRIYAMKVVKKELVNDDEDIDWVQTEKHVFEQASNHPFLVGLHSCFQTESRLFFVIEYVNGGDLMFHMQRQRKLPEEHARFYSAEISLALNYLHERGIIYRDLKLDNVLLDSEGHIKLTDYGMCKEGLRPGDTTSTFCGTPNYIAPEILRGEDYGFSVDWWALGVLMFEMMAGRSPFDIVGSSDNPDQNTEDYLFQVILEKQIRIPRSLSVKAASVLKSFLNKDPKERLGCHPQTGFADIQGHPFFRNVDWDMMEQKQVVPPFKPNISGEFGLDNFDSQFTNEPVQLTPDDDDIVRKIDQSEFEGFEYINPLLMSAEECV

[13] = target: T2, Protein kinase C iota type (Homo sapiens); conditions: at 1 µM
[14] = target: Protein kinase C theta type (Homo sapiens) (UniProt Q04759); conditions: at 0.1 µM
Sequence of Protein kinase C theta type (Homo sapiens) (Q04759 whole entry, looked up): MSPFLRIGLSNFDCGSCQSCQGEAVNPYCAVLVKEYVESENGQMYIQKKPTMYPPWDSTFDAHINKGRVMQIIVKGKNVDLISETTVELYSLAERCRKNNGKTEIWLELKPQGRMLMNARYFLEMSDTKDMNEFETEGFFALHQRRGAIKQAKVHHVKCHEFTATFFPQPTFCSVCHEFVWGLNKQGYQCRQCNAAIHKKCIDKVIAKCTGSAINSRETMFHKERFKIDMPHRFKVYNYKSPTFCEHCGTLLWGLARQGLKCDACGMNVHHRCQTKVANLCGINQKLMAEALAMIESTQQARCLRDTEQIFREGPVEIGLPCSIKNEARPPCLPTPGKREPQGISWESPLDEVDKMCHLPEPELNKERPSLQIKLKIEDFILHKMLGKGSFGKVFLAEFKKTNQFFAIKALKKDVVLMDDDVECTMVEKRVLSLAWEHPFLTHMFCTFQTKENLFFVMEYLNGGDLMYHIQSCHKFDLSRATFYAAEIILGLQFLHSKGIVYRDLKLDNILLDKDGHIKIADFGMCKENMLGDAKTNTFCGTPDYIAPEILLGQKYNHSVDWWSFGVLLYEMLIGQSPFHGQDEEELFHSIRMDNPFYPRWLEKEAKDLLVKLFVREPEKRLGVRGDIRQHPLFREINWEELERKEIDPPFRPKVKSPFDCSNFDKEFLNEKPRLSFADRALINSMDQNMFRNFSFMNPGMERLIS

[15] = target: Protein kinase C theta type (Homo sapiens) (UniProt Q04759); conditions: at 1 µM
[16] = target: Protein kinase C beta type (Homo sapiens) (UniProt P05771); conditions: at 0.1 µM; remark: listed apart in the source
[17] = target: Protein kinase C beta type (Homo sapiens) (UniProt P05771); conditions: at 1 µM; remark: listed apart in the source
[18] = target: T3, Serine/threonine-protein kinase D1 (Homo sapiens) (UniProt Q15139); conditions: at 0.1 µM
T3 sequence (whole entry): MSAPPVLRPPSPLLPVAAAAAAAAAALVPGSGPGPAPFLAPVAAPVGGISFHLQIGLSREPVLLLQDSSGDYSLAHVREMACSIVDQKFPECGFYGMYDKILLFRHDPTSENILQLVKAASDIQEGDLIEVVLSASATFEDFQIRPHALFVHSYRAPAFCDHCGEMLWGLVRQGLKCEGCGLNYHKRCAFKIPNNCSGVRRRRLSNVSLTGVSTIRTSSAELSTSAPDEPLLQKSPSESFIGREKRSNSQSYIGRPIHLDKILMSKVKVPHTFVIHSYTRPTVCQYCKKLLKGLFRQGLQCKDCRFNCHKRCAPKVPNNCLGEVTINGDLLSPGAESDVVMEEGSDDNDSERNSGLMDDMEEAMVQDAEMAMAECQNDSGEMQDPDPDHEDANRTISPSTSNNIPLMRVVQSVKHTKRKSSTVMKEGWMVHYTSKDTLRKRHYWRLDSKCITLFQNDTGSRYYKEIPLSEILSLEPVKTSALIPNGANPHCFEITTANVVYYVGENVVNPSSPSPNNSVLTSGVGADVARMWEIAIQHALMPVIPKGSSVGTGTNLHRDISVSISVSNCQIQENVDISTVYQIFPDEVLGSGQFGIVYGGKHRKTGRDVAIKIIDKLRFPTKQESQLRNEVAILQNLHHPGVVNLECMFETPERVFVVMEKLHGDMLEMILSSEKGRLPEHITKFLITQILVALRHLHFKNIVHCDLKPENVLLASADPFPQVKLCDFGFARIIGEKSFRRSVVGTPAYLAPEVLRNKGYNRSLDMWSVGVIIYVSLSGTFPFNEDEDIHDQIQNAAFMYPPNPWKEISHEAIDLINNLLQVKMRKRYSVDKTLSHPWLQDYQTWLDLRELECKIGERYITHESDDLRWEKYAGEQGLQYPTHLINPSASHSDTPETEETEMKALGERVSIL

[19] = target: T3, Serine/threonine-protein kinase D1 (Homo sapiens); conditions: at 1 µM
[20] = target: T4, Serine/threonine-protein kinase D2 (Homo sapiens) (UniProt Q9BZL6); conditions: at 0.1 µM;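 note: reported percent inhibition values are means, part of the GSK PKIS kinase panel screen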
T4 sequence (whole entry): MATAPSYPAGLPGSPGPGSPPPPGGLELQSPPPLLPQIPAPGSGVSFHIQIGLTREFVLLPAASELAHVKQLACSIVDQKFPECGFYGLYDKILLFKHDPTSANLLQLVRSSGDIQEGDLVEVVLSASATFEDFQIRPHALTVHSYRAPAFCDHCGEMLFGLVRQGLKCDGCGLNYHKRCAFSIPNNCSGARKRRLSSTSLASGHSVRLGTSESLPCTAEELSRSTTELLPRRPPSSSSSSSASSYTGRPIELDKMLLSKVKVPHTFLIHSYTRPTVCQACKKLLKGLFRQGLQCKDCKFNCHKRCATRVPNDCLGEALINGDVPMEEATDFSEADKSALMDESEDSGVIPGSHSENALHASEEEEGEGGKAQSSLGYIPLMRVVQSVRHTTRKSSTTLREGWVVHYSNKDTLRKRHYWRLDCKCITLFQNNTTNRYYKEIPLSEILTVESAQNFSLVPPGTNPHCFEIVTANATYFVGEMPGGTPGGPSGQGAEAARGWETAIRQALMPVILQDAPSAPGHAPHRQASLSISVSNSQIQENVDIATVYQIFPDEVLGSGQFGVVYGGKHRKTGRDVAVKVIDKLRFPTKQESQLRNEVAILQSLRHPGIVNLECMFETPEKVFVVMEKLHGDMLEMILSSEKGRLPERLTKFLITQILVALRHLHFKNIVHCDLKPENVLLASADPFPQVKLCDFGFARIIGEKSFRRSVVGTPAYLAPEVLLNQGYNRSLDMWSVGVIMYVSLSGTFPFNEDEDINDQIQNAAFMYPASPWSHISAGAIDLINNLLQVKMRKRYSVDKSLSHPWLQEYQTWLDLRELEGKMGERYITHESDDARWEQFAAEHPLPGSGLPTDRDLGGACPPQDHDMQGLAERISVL

## c1cnn2ncc(-c3ccnc(Nc4ccc5c(c4)OCCO5)n3)c2c1
[1]
  inhibition: 4.84%
[2]
  inhibition: 1.74%
[3]
  inhibition: 7.09%
[4]
  inhibition: 2.47%
[5]
  inhibition: 20.4%
[6]
  inhibition: 1.95%
[7]
  inhibition: 4.36%
[8]
  inhibition: 4.51%
[9]
  inhibition: 8.26%
[10]
  inhibition: 1.93%
[11]
  inhibition: 9.81%
[12]
  inhibition: 2.88%
[13]
  inhibition: 1.82%
[14]
  inhibition: 2.63%
[15]
  inhibition: 5.92%
[16]
  inhibition: 0.79%
[17]
  inhibition: 5.22%
[18]
  inhibition: 6.99%
[19]
  inhibition: 45.1%
[20]
  inhibition: 5.55%

## CCn1c(-c2nonc2N)nc2cncc(C(=O)N3CC[C@H](N)C3)c21
[1]
  inhibition: 9.36%
[2]
  inhibition: 49.1%
[3]
  inhibition: 82.2%
[4]
  inhibition: 5.69%
[5]
  inhibition: 45.5%
[6]
  inhibition: 43.9%
[7]
  inhibition: 74.5%
[8]
  inhibition: 51.2%
[9]
  inhibition: 88.3%
[10]
  inhibition: 6.77%
[11]
  inhibition: 41.1%
[12]
  inhibition: 8.94%
[13]
  inhibition: 40%
[14]
  inhibition: 5.26%
[15]
  inhibition: 23.8%
[16]
  inhibition: 11.4%
[17]
  inhibition: 45.6%
[18]
  inhibition: 4.56%
[19]
  inhibition: 9.27%
[20]
  inhibition: 6.65%

## Nc1ncnc2occ(-c3ccc(NC(=O)Nc4cc(C(F)(F)F)cc(C(F)(F)F)c4)cc3)c12
[1]
  inhibition: 1.59%
[2]
  inhibition: 0.91%
[3]
  inhibition: 0.7%
[4]
  inhibition: 0.06%
[5]
  inhibition: 0.45%
[6]
  inhibition: -0.8%
[7]
  inhibition: -1.24%
[8]
  inhibition: 1.47%
[9]
  inhibition: -0.03%
[10]
  inhibition: 3.16%
[11]
  inhibition: -0.32%
[12]
  inhibition: 0.16%
[13]
  inhibition: 2.82%
[14]
  inhibition: 0.72%
[15]
  inhibition: -1.36%
[16]
  inhibition: 0.68%
[17]
  inhibition: 0.44%
[18]
  inhibition: 1.17%
[19]
  inhibition: 1.94%
[20]
  inhibition: 1.61%

## CN1CCC(C(=O)Nc2n[nH]c3nnc(-c4ccccc4)cc23)CC1
[1]
  inhibition: 0.14%
[2]
  inhibition: 2.6%
[3]
  inhibition: 1.51%
[4]
  inhibition: 0.67%
[5]
  inhibition: 1.72%
[6]
  inhibition: 1.03%
[7]
  inhibition: 1.27%
[8]
  inhibition: 4.63%
[9]
  inhibition: 5.6%
[10]
  inhibition: 2.25%
[11]
  inhibition: 5.3%
[12]
  inhibition: 2.28%
[13]
  inhibition: 0.85%
[14]
  inhibition: 2.64%
[15]
  inhibition: 3.84%
[16]
  inhibition: 1.32%
[17]
  inhibition: 1.6%
[18]
  inhibition: 5.4%
[19]
  inhibition: 6.32%
[20]
  inhibition: 4.78%

## NC(=O)c1ccc(-c2nc(-c3ccccn3)c(-c3ccc4c(c3)OCO4)[nH]2)cc1
[1]
  inhibition: 2.65%
[2]
  inhibition: 1%
[3]
  inhibition: 2.8%
[4]
  inhibition: 1.23%
[5]
  inhibition: 3.42%
[6]
  inhibition: -0.16%
[7]
  inhibition: 2.78%
[8]
  inhibition: -0.32%
[9]
  inhibition: -0.29%
[10]
  inhibition: -0.15%
[11]
  inhibition: 3.47%
[12]
  inhibition: 0.81%
[13]
  inhibition: -0.05%
[14]
  inhibition: 0.77%
[15]
  inhibition: 1.31%
[16]
  inhibition: 1.96%
[17]
  inhibition: 5.1%
[18]
  inhibition: 2.47%
[19]
  inhibition: 5.43%
[20]
  inhibition: 2.87%

## CC1=C(C(=O)Nc2ccc3[nH]ncc3c2)C(c2ccc3ccccc3c2)CC(=O)N1 (stereo not given)
[1]
  inhibition: 2.2%
[2]
  inhibition: 7.18%
[3]
  inhibition: 45.9%
[4]
  inhibition: 1.26%
[5]
  inhibition: 1.61%
[6]
  inhibition: 1.81%
[7]
  inhibition: 0.44%
[8]
  inhibition: 4.97%
[9]
  inhibition: 14.1%
[10]
  inhibition: 0.67%
[11]
  inhibition: 2.79%
[12]
  inhibition: 1.06%
[13]
  inhibition: 0.77%
[14]
  inhibition: 1.49%
[15]
  inhibition: 3%
[16]
  inhibition: 0.83%
[17]
  inhibition: 1.67%
[18]
  inhibition: 2.78%
[19]
  inhibition: 9.17%
[20]
  inhibition: 2.02%

Source: ChEMBL document CHEMBL1961873, “Compounds: GSK PKIS; Assays: Nanosyn kinase panel” (2012)
